Screening data: PubChem BioAssay, National Center for Advancing Translational Sciences (NCATS)
Shown are actives, neighbours in structure and some others; about 3.7% of the full set was active somewhere.
ELG1 DNA repair: inhibitors of ELG1-dependent DNA repair in HEK293T cells; HEK293T ELG1-luciferase reporter, luminescence, 16 h; DNA damage induced by 5-fluorouridine; Potency, µM (series often up to 46.1 µM), actives largely listed as inhibitors; actives 2.3% (n = 330,000); note: nearly all actives have a fitted effect of over 55% in size
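5-Fluorouridine DNA damage + compound/DMSO, 2,000 cells/well, 16 h, 37 °C/5% CO2. ONE-Glo, 30 min RT, luminescence. Readout = decrease in reporter signal.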
A549 tox: counter-screen for Nrf2 inhibitors: cytotoxicity in A549 cells | A549 ARE-Fluc cells, CellTiter-Fluor viability, 18-24 h | Potency, µM (doses to about 46 µM), actives largely listed as inhibitors | actives 0.16% (n = 390,000) | AID 504648
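A549 ARE_Fluc cells in 5% FBS OPTI-MEM were exposed to compounds in concentration-response for 18-24 h at 37 deg C. Viability was read by CellTiter-Fluor fluorescence (Ex 405/Em 525) after 30 min, before the luciferase read.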
Nrf2 activator: activators of Nrf2 (ARE) signaling | AREc32 ARE-luciferase reporter (MCF7-derived line), luminescence, 24 h | Potency, µM (titrated, usually from 46.1 µM), usual class: activators | actives 0.31% (n = 410,000); note: nearly all actives have a fitted effect of over 65% in size
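Nrf2 activation is followed as ARE-luciferase induction in the AREc32 line after one day of compound treatment; luminescence is read with Steady-Glo.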
Nrf2 inh: inhibitors of Nrf2 signaling; Potency, µM (top dose mostly 46 µM), actives largely listed as inhibitors; AID 504444; actives 2.1% (n = 360,000); A549 ARE-Fluc reporter, luciferase luminescence, 18-24 h; note: nearly all actives have a fitted effect of over 60% in size
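Two sequential reads on A549 ARE_Fluc cells exposed to compound for 18-24 h: a CellTiter-Fluor fluorescence read for viability, then a luciferase luminescence read for Nrf2/ARE activity.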
Hits are given with their value; i = inactive; ? = inconclusive; nt = no result given; [ ] = another dose, or the depositor's remark. Calls come from the whole dose curve; as a rule, active = well fitted curve in the direction sought with a large enough effect; inconclusive = small, poorly fitted or top-dose-only effect, or another doubt; inactive = no such curve, though single readings can be large; an effect the other way counts as inactive or inconclusive.

SMILES	ELG1 DNA repair	A549 tox	Nrf2 activator	Nrf2 inh
COc1cc2c(cc1NC(=O)CCCCCN1C(=O)CCC1=O)oc1ccccc12	21µM	i	i	nt
CCCCC(=O)Nc1cc(C(=O)NCCc2ccccc2)ccc1Cl	?	i	i	?
Cc1cccc(N2N=C(C(=O)Nc3ccc(Cl)c(S(=O)(=O)N4CCOCC4)c3)CCC2=O)c1	?	i	i	?
CCc1noc(C)c1C(=O)Nc1nc(-c2ccc(OC)cc2OC)cs1	?	i	i	8.2µM
CCc1ccc(-n2c(CCC(=O)O)ccc2-c2ccc(F)cc2)cc1	nt	i	i	i
CC(=O)c1cccc(NC(=O)CCS(=O)(=O)c2ccc(Br)s2)c1	i	i	i	i
CN(C)CCNC(=O)c1cccc2nc3cccc(F)c3nc12	nt	10µM	i	4.6µM
CCCOc1ccc(/C(O)=C2/C(=O)C(=O)N(c3ccccn3)C2c2ccc(OC)cc2)cc1C (configuration not stated)	i	i	i	i
O=C(CC1CC2CCC1C2)Nc1nc(-c2ccccn2)cs1 (configuration not stated)	21µM	i	i	?
Cc1cccc(NC(=O)Nc2nnc([C@@H]3C[C@H](O)[C@@H](CO)O3)s2)c1	nt	nt	i	nt
COc1ccc(/C=C/C(=O)Nc2ccc(S(=O)(=O)N3CCOCC3)cc2)c(OC)c1	23.1µM	i	i	?
Cc1ccc(Oc2nc(CN3CCOCC3)nc3sc4c(c23)CCC(C)C4)cc1 (configuration not stated)	26µM	i	i	?
COc1ccc(S(=O)(=O)N2CCN(Cc3ccccc3)CC2)c(C)c1	i	i	i	i
COc1ccc(NS(=O)(=O)c2ccc3c(c2)NC(=O)CC(=O)N3)cc1OC	i	i	i	i
COc1ccc(NC(=O)CSc2ccc3nnc(-c4cccnc4)n3n2)cc1OC	i	i	i	i
Cc1cc(N/N=C/c2ccc(O)c(C)c2O)nc(-c2ccccc2O)n1	2.9µM	?	i	?
Cc1ccc(-c2nnc(SCc3ccccc3C#N)o2)cc1	nt	i	i	?
CCOC(=O)c1ccc(N2C(=O)c3[nH]nc(-c4ccc(C)cc4)c3C2c2cccc(F)c2)cc1 (configuration not stated)	nt	i	i	21µM
COc1ccc(CC(=O)Nc2ccc3nc(Nc4cccc(Cl)c4)cc(C)c3c2)cc1	nt	?	i	26µM
CCCCCC1(C)NC(=S)N(c2ccccc2)N1 (configuration not stated)	7.3µM	i	i	i
Cn1c(=O)n(C)c2cc(NS(=O)(=O)c3ccc(Cl)cc3)c(NCc3ccccc3)cc21	nt	i	?	?
O=c1[nH]c(SCc2nc3ccccc3c(=O)n2-c2ccccc2C(F)(F)F)nc2ccccc12	18µM	i	i	i
COc1ccc(C(C(=O)NC(C)(C)C)N(C[C@H]2CC[C@@H]([C@@H]3CC[C@H](CO)O3)O2)C(=O)c2ccccc2)cc1 (some centres not stated)	?	i	i	i
CC(=O)Nc1ccc(NS(=O)(=O)c2cc([N+](=O)[O-])ccc2C)cc1	i	i	i	i
CC(=O)c1ccc(NC(=O)CCNC(=O)c2ccccc2Cl)cc1	i	i	i	i
SMILES	ELG1 DNA repair	A549 tox	Nrf2 activator	Nrf2 inh
NC(=O)c1nsc(C(=O)N(CC(=O)NC2CCCCC2)Cc2ccc(F)cc2)c1N	?	i	i	?
Cc1cccc(Oc2cc(NC(=O)c3ccccc3)cc([N+](=O)[O-])c2)c1	?	?	i	13µM
CS(=O)CC(O)(c1ccc(F)cc1)C1CC1 (configuration not stated)	nt	nt	i	nt
Cc1ccccc1CN1C(=O)C(O)(CC(=O)c2cccc(Br)c2)c2ccccc21 (configuration not stated)	nt	i	i	i
CCCC(C)C(=O)Nc1nc(C)c(-c2csc(Nc3ccc(Cl)cc3)n2)s1 (configuration not stated)	?	i	i	15µM
Cc1ccc(N2CCN(c3c(CN4CCCC4)c(=O)oc4ccccc34)CC2)c(C)c1	nt	i	i	i
COc1ccc(CCn2c(=N)c(C(=O)NCc3ccco3)cc3c(=O)n4ccccc4nc32)cc1	16.4µM	i	i	i
Cc1nn(C)c(Cl)c1NC(=O)OCc1ccc(Cl)cc1Cl	i	i	i	16µM
CCN(CC)c1ccc(/C=C/C(=O)c2cccnc2)cc1	23µM	i	i	?
COCCNC(=O)/C(C#N)=C/c1cccc(/C=C(\C#N)C(=O)NCCOC)c1	21µM	i	?	i
CCCNC(=O)CCn1cc(-c2ccc(OC)cc2)nc1-c1ccncc1	i	i	i	i
Cc1ccc(-c2nc(CS(=O)CC(=O)N3CCN(c4cccc(Cl)c4)CC3)c(C)o2)cc1 (configuration not stated)	nt	?	i	23µM
COc1ccc(OC)c(NC(=O)CSc2nnc3ccc4ccccc4n23)c1	nt	i	i	i
CC(=O)Nc1ccccc1-c1nc2ccccc2n(C(C)C(=O)Nc2ccccc2C(F)(F)F)c1=O (configuration not stated)	nt	i	i	i
CCC(C)C(=O)Nc1nc(C)c(-c2csc(Nc3cc(Cl)ccc3OC)n2)s1 (configuration not stated)	?	i	i	8.2µM
O=C(c1cn(Cc2ccccc2)nc1-c1cccnc1)N1CCN(Cc2ccccc2)CC1	i	i	i	i
O=C(CCS(=O)(=O)c1ccc(Br)s1)Nc1cc(C(F)(F)F)cc(C(F)(F)F)c1	nt	?	i	23.1µM
O=C(CSCC(=O)N1CCCCC1)Nc1nc(-c2ccc(Cl)s2)cs1	?	i	i	i
CC(/C=N/n1cnnc1)=C\c1ccco1	i	i	11µM	i
CC(C)OC(=O)Cn1nc(C(c2ccccc2)c2ccccc2)oc1=O	i	i	i	i
CCOC(=O)c1cn(-c2c(Cl)cccc2Cl)c2cc(Cl)c([N+](=O)[O-])cc2c1=O	?	i	11.2µM	i
O=C(CN1C(=O)COc2ccccc21)N1CCCc2ccccc21	i	?	i	23µM
Cc1ccc(C)c(CSc2cn(CC(=O)N3CCCC3)c3ccccc23)c1	nt	i	i	i
Cn1nnnc1Sc1ncnc2scc(-c3ccc(C#N)cc3)c12	?	?	i	16µM
COc1ccccc1OCCNC(=O)c1cc(C2CC2)nc2c1cnn2C(C)C	13µM	i	i	?
SMILES	ELG1 DNA repair	A549 tox	Nrf2 activator	Nrf2 inh
COc1cccc(NC(=O)C2CCN(Cc3cnn(-c4ccccc4)c3-n3cccc3)CC2)c1	18µM	i	i	?
CCOc1ccc(N2CCCn3c2nc2c3c(=O)n(CCc3ccccc3)c(=O)n2C)cc1	i	nt	nt	nt
Cn1nnnc1Sc1ncnc2scc(-c3ccc(C(F)(F)F)cc3)c12	6.5µM	?	?	?
O=C(OCC#CCSc1nnc(-c2cccc3ccccc23)o1)C1CCCC1	nt	i	nt	i
COC(=O)c1c(N)n(-c2cc(Cl)cc(Cl)c2)c2nc3ccccc3nc12	nt	i	i	i
CCN(C(=O)CN1C(=O)S/C(=C\c2cccc(Cl)c2)C1=O)C1CCS(=O)(=O)C1 (configuration not stated)	i	i	11.2µM	i
Cc1cc(C)c[n+](C(C)C(=O)c2ccc(-c3ccccc3)cc2)c1 (configuration not stated)	?	i	i	14.6µM
Cc1cc(S(=O)(=O)Nc2cc3c(cc2NCc2ccccc2)n(C)c(=O)n3C)ccc1F	nt	i	12.6µM	?
